The values below come from PubChem BioAssay AID2242 (National Center for Advancing Translational Sciences (NCATS), 2010).

Hit rate of the full screen: of about 200,000 compounds, about 720 (0.36%) were called active. Not shown: some 8% with an inconclusive outcome. The call rests on the fitted dose curve; in most records, active means well fitted activation curve with a large enough effect; inconclusive means small, poorly fitted or top-dose-only effect, or effect the other way, or another doubt; inactive means flat fitted curve, though single readings scatter. The list shows a part of the results.
Potency means the concentration at half of the fitted maximal effect.

The target in this test is Lysosomal alpha-glucosidase (Homo sapiens) (UniProt P10253). Put plainly: qHTS Assay for Activators of Human alpha-Glucosidase as a Potential Chaperone Treatment of Pompe Disease. Further: nearly all actives have a fitted effect of over 80% in size. The conditions noted are these: purified enzyme, 4-MU-alpha-glucoside fluorescence, 20 min; series mostly up to 76.9 µM. The method in brief: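 Fluorogenic assay, 4 nM enzyme, 400 uM 4-methylumbelliferyl-[…], pH 5.0 citrate/phosphate buffer with 0.005% Tween-20, compounds up to 77 uM, 20 min at room temperature. NaOH/glycine stop, Ex 365/Em 440 nm; AC50 from Hill fits.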
Background: Quantitative high-throughput screening tests each substance at several concentrations.
Take `O=C(NCc1cccs1)c1cc2c(s1)-c1ccccc1OC2`: the Potency is 39.8 µM (active).

Consider `CN(C)CCNC(=O)c1cc2c(s1)-c1ccccc1OC2`, for which the Potency is 6.31 µM (active).

For the molecule `COC(=O)c1ccc(-c2ncc(-c3cccc4ccccc34)o2)cc1`, the Potency is 28.2 µM (active).

As to `Cc1cc(-c2ccc(C(=O)O)s2)cnc1N`, the Potency was 28.2 µM (active).

On to `O=C(COC(=O)c1ccccc1Nc1ccccc1)NCc1ccccc1Cl`, for which the Potency was 28.2 µM (active).

Regarding `CCCCNS(=O)(=O)c1ccc2nc(-c3cccs3)cc(C(=O)NCC(OC)OC)c2c1`, the Potency is 25.1 µM (active).

For the molecule `COc1cc2cc(C(N)=O)c(N)nc2cc1OC`, the Potency is 35.5 µM (active).

With `COc1ccccc1N1CCN(C(=O)c2c(-c3ccccc3)noc2C)CC1`, the Potency is 35.5 µM (active).

In the case of `CCNC(=O)/C(C#N)=C/c1c(N2CCOCC2)nc2ccccn2c1=O`, the Potency was 28.2 µM (active).

On to `O=c1cc(CN2CCN(S(=O)(=O)/C=C/c3ccccc3)CC2)c2ccc(O)cc2o1`, for which the Potency was 35.5 µM (active).

As to `O=c1cc(CN2CCN(S(=O)(=O)c3ccc4c(c3)OCCO4)CC2)c2ccc(O)cc2o1`, the Potency was 28.2 µM (active).

For the molecule `O=c1[nH]c(=O)c2nc(-c3ccc(Cl)cc3)cnc2[nH]1`, the Potency is 28.2 µM (active).

In the case of `c1ccc(CN2c3ccccc3-c3nc4ccccc4n3C2c2ccccn2)cc1` (configuration not stated), the Potency was 28.2 µM (active).

`CCN1c2ccccc2-c2nc3ccccc3n2C1c1ccccn1` (configuration not stated): the Potency is 31.6 µM (active).

`CCOCC(=O)Nc1ccc(-c2cn3cccnc3n2)cc1`: the Potency is 35.5 µM (active).

On to `CC(=O)Nc1ccc(-c2cn3cccnc3n2)cc1`, for which the Potency is 28.2 µM (active).

On to `CCOCC(=O)Nc1cc(-c2cn3cccnc3n2)ccc1C`, for which the Potency is 35.5 µM (active).

For the molecule `COCC(=O)Nc1ccc(-c2cn3cccnc3n2)cc1`, the Potency was 35.5 µM (active).

As for `CCCCCC(=O)Nc1ccc(-c2cn3cccnc3n2)cc1`, the Potency was 35.5 µM (active).

As for `Cc1onc(-c2ccccc2Cl)c1C(=O)Nc1ccc(-c2cn3cccnc3n2)cc1`, the Potency was 35.5 µM (active).

`Cc1onc(-c2ccccc2Cl)c1C(=O)Nc1cccc(-c2nc3ncccn3c2C)c1`: the Potency is 35.5 µM (active).

For `CC(C)(O[C@@H]1O[C@H](CO)[C@@H](O)[C@H](O)[C@H]1O)[C@H]1Cc2cc3ccc(=O)oc3cc2O1`, the Potency was 35.5 µM (active).

With `O=C(Oc1ccc2c3c(c(=O)oc2c1)CCC3)c1ccco1`, the Potency is 35.5 µM (active).

As for `O=C(Oc1cc2oc(=O)c3c(c2cc1Cl)CCCC3)c1ccco1`, the Potency was 10 µM (active).

As to `O=C(Oc1ccc2c3c(c(=O)oc2c1)CCCC3)c1ccco1`, the Potency was 35.5 µM (active).

With `CCCc1cc(NCC2CCCO2)n2c(nc3ccccc32)c1C#N` (configuration not stated), the Potency was 35.5 µM (active).

For `CC(C)c1cc(NCC2CCCO2)n2c(nc3ccccc32)c1C#N` (configuration not stated), the Potency was 35.5 µM (active).
